Source: PubChem
The list is not random: actives were taken first. Their share in the collection is about 0.54%.
EPAC2 ag = EPAC2 (human) agonism. Q8WZA2. EPAC2 activation, biochemical qHTS; response scale: 100% = 6.5 mM cAMP response. Potency, µM (doses to about 154 µM), without a hit: at the highest dose activation, actives largely listed as activators. hit rate 0.079% among 360,000; also: nearly all actives have a fitted effect of over 50% in size
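Nucleotide exchange monitored as fluorescence drop when BODIPY-GDP leaves Rap1B. Reaction: 100 nM EPAC2, 250 nM RAP1B-BODIPY-GDP, 50 uM GDP, room temperature, kinetic read over 30 min. Activity expressed relative to 6.5 mM cAMP.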
ERG-DNA inh = inhibitors of human ERG Ets domain-DNA interaction. AID 624246. Potency, µM (top dose mostly 76.9 µM), for inactives: top-dose FP activity, negative = inhibition, actives largely listed as inhibitors. P11308. hit rate 0.028% among 370,000. fluorescence polarization, His-ERG Ets domain / labelled DNA; active = well fitted inhibition curve with a large enough effect in the polarisation, with a control signal flat; inconclusive = small, poorly fitted or top-dose-only effect, or effect the other way, or a change in a side signal; inactive = no such curve, though single readings can be large or run the other way; the % refers to the polarisation;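 also: polarization taken with two DNA probes labelled with fluorescein and Texas red; % of control where 0% means no effect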
Target sequence (P11308 whole entry, looked up, the tested form may be a part): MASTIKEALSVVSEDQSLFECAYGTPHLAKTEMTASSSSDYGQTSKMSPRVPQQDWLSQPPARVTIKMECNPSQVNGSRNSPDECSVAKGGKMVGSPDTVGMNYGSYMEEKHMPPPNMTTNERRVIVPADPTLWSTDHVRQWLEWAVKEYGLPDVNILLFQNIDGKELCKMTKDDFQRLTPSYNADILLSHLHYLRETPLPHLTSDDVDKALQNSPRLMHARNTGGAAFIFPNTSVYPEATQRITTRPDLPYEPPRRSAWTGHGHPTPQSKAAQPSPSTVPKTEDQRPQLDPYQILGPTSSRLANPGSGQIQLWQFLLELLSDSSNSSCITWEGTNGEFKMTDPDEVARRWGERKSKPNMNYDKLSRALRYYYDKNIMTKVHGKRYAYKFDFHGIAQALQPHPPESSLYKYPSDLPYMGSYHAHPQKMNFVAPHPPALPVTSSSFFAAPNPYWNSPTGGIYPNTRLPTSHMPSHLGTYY
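His-tagged ERG Ets domain (1 uM in the protein solution; 300mM KCl, 50mM Tris-HCl, 1mM EDTA, 1mM DTT, pH 7.5) received compound, then a probe mix of 5 nM fluorescein-DNA and 100nM Texas-615-DNA. Fluorescence polarization was read for both dyes.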
EPAC1 antagonist = EPAC1 (human) antagonism. O95398. EPAC1 GEF assay, Rap1b-BODIPY-GDP exchange fluorescence. Potency, µM (doses to about 115 µM), for inactives: at the highest dose activity change, negative = inhibition, most hits filed as inhibitors. hit rate 0.14% among 360,000;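 also: plate controls were vehicle for no effect and positive control for full effect; nearly all actives have a fitted effect of over 50% in size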
EPAC2 antagonist = EPAC2 (human) antagonism | Q8WZA2 | EPAC2 GEF exchange of Rap1B-BODIPY-GDP, fluorescence | Potency, µM (titrated, usually from 114 µM), for the others: at the top dose activity, negative = inhibition, hits mostly inhibitors | hit rate 0.18% among 360,000 | AID 720708; also: % is scaled to controls: 0 for no effect and ±100 for the full control effect; nearly all actives have a fitted effect of over 45% in size
EPAC1 agonist = agonists of human EPAC1; O95398; EPAC1 agonist qHTS, biochemical assay; response scale: 100% = response to 6.5 mM cAMP; Potency, µM (highest dose often 154 µM), for inactives: top-dose activation, usual class: activators; hit rate 0.073% among 360,000; also: nearly all actives have a fitted effect of over 60% in size
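EPAC1 100 nM, Rap1B–BODIPY-GDP 250 nM, unlabeled GDP 50 uM; compound titration; 5 min RT; kinetic read ex480/em540 at 5-min intervals ×30 min; data normalized to 6.5 mM cAMP agonist control.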
TDP1 block = TDP1 (human) enzyme inhibition | recombinant TDP1, AlphaScreen DNA substrate cleavage | hit rate 0.28% among 350,000 | Q9NUW8 | Potency, µM (highest dose often 130 µM), inactives show at the highest dose activity change, negative = inhibition, actives largely listed as inhibitors; also: % is scaled to controls: 0 for no effect and ±100 for the full control effect; nearly all actives have a fitted effect of over 40% in size
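Recombinant human Tdp1 (E. coli-expressed, 1 nM final) preincubated with compounds 15 min at room temperature, then 5'-biotin/3'-phosphotyrosine-FITC DNA substrate (15 nM final) added for 5 min. AlphaScreen beads (10 ug/ml final) added 10 min; cleavage lowers signal.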
* marks the source's active call; other numbers are inactive results; [ ] = remark or other dose. Unless noted, calls follow the shape of the dose curve; as a rule, active = well fitted curve in the direction sought with a large enough effect; inconclusive = small, poorly fitted or top-dose-only effect, or another doubt; inactive = no such curve, though single readings can be large; an effect the other way counts as inactive or inconclusive. Potency is read from the fitted curve at half-maximal effect.

For Oc1ccc(N=Cc2ccc(OCc3ccccc3)cc2)cc1 the results were EPAC2 ag 14%, ERG-DNA inh 14µM*, EPAC1 antagonist 25µM*, EPAC2 antagonist inconclusive, EPAC1 agonist 17% and TDP1 block -5%.
For O=C(O)COc1ccc(NC(=O)C(c2ccccc2)c2ccccc2)cc1 the results were EPAC2 ag 5%, ERG-DNA inh -5%, EPAC1 antagonist -3%, EPAC2 antagonist 20µM* and EPAC1 agonist 4%.
CCc1nnc(NS(=O)(=O)c2ccc(NC(=S)NC(=O)/C=C/c3ccc(C(C)C)cc3)cc2)s1 was read as EPAC2 ag 8%, EPAC1 antagonist 79µM*, EPAC2 antagonist inconclusive, EPAC1 agonist 13% and TDP1 block -10%.
For C=C(C)C(=O)Nc1cccc(C2=NOC3(C2)C[C@@H](C(N)=O)N(C(=O)c2ccc(Cl)cc2)C3)c1 (some centres not stated) the results were EPAC2 ag -6%, ERG-DNA inh -3%, EPAC1 antagonist -23%, EPAC2 antagonist 24%, EPAC1 agonist 2% and TDP1 block 13µM*.
For O=C(NN=Cc1c(O)ccc2ccccc12)c1ccc2c(c1)OCO2 the results were EPAC2 ag 7%, ERG-DNA inh 1%, EPAC1 antagonist -14%, EPAC2 antagonist -4%, EPAC1 agonist 5% and TDP1 block -6%.
`COc1ccccc1N1C(=O)c2ccccc2C1=O` gave TDP1 block 0%.
O=C1c2ccccc2C(=O)N1c1cccc(Cl)c1 was read as TDP1 block 0%.
For CCc1nnc(NS(=O)(=O)c2ccc(NC(=S)NC(=O)c3ccc(Br)cc3)cc2)s1 the results were EPAC2 ag 6%, ERG-DNA inh 5%, EPAC1 antagonist 56µM*, EPAC2 antagonist -16%, EPAC1 agonist 1% and TDP1 block -2%.
`N#Cc1c(-c2ccccc2)nc(SCC(=O)Nc2ccc(OC(F)(F)Cl)cc2)[nH]c1=O` gave EPAC2 ag -6%, ERG-DNA inh 1%, EPAC1 antagonist inconclusive, EPAC2 antagonist 35µM* and EPAC1 agonist -5%.
For O=S(=O)(NCC(c1ccco1)N1CCc2ccccc21)c1ccccc1 (configuration not stated) the results were EPAC2 ag 15%, ERG-DNA inh -1%, EPAC1 antagonist -2%, EPAC2 antagonist 6%, EPAC1 agonist 100µM* and TDP1 block -11%[0.505 µM].
Cn1nc(-c2ccncc2)nc2c(=O)n(C)c(=O)nc1-2 was read as TDP1 block 4%.
`COc1ccc(C2=Nn3c(nnc3-c3cc(OC)ccc3OC)SC2)c(OC)c1` gave TDP1 block 6%.
Screening Cc1cc2ccccc2cc1C(=O)c1ccccc1 returned EPAC2 ag 18%, ERG-DNA inh -7%, EPAC1 antagonist -13%, EPAC2 antagonist 8.9µM* and EPAC1 agonist 7%.
`COc1ccc2cc3cc(C(=O)NCc4cccs4)oc3nc2c1` gave EPAC2 ag 5%, ERG-DNA inh -4%, EPAC1 antagonist -3%, EPAC2 antagonist -1%, EPAC1 agonist 8% and TDP1 block 32µM*.
Screening O=C(O)c1ccc(NC(=S)NC(=O)c2ccc(-c3ccc(Br)cc3)o2)cc1 returned EPAC2 ag 18%, ERG-DNA inh 1%, EPAC1 antagonist -8%, EPAC2 antagonist inconclusive, EPAC1 agonist 0% and TDP1 block 14µM*.
Screening Cc1cc(C)c(S(=O)(=O)c2ccccc2C)c(OCCN(C)C)n1 returned EPAC2 ag 5%, ERG-DNA inh 18%, EPAC1 antagonist 5%, EPAC2 antagonist 1% and EPAC1 agonist 7%.
Screening C=CCN1C(=O)/C(=C/C=C2/N(CC)c3ccc(S(=O)(=O)N(C)C)cc3N2CC)SC1=S returned EPAC2 ag 100µM*, ERG-DNA inh 102%, EPAC1 antagonist 10%, EPAC2 antagonist -1%, EPAC1 agonist 100µM* and TDP1 block 7%.
Nc1ccccc1Oc1ccc2ccccc2c1 was read as EPAC2 ag 21%, ERG-DNA inh -7%, EPAC1 antagonist -22%, EPAC2 antagonist inconclusive, EPAC1 agonist 17% and TDP1 block 5%.
For COc1cccc(Cn2c(=O)c3ccccc3n3nc(C)cc23)c1 the results were EPAC2 ag 14%, ERG-DNA inh 4%, EPAC1 antagonist -5%, EPAC2 antagonist 50µM*, EPAC1 agonist 15% and TDP1 block -3%.
For Cc1ccc(NC(=S)/C(C#N)=C2/Nc3ccccc3S2)cc1 the results were EPAC2 ag -5%, EPAC1 antagonist inconclusive, EPAC2 antagonist 20µM* and EPAC1 agonist 2%.
For CC(/C=C1\SC(=S)N(NC(=O)c2ccc(C)cc2)C1=O)=C\c1ccccc1 the results were EPAC2 ag 10%, ERG-DNA inh inconclusive, EPAC1 antagonist -5%, EPAC2 antagonist -9%, EPAC1 agonist -4% and TDP1 block 8%.
`COc1ccc(/C=N/Nc2ccc(C(=O)O)cc2)cc1Br` gave EPAC2 ag -1%, ERG-DNA inh -3%, EPAC1 antagonist 5%, EPAC2 antagonist 56µM*, EPAC1 agonist 4% and TDP1 block 4%.
C=CCSc1nc(-c2ccccc2)c(C#N)c(=O)[nH]1 was read as EPAC2 ag -3%, ERG-DNA inh 3%, EPAC1 antagonist 1%, EPAC2 antagonist 15%, EPAC1 agonist 0% and TDP1 block 3%.
For CCCN1CNc2c(c(=O)[nH]c(=S)n2CCc2c(Cl)cccc2Cl)C1 the results were TDP1 block 0%.
Cc1cnc2c3c(cc(Cl)c2c1)-c1ccccc1S(=O)(=O)N3 was read as TDP1 block 0%.
Screening C=CCN1C(=O)c2cccc3c(N4CCCCC4)ccc(c23)C1=O returned EPAC2 ag 100µM*, ERG-DNA inh -1%, EPAC1 antagonist 32%, EPAC2 antagonist 67%, EPAC1 agonist 14% and TDP1 block inconclusive.
`N#Cc1c(-c2ccccc2)nc(SCC(=O)Nc2ccccc2)[nH]c1=O` gave EPAC2 ag -11%, ERG-DNA inh 5%, EPAC1 antagonist -27%, EPAC2 antagonist -6%, EPAC1 agonist -7% and TDP1 block 2%.
